Test results reported in PubChem BioAssay (NCI).
Several values for one entry are separate records, joined by “and”; a condition that tells them apart may be missing. Identical values can stand only once. The panel holds about 83,000 compounds, 20% with a hit somewhere; the sample as a whole holds those more often.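 The test compound was applied at a single concentration to cells in 96-well plates for 48 hours, and percent growth was recorded.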 Activity calls are given as the source filed them. The calls were made as follows: active = growth percent below 10; inactive = the rest.

The molecules below were run on OVCAR-3 ovarian (assay: NCI-60 one-dose screen, 48 h (100 = growth as untreated, 0 = no growth, -100 = all killed)). Settings: 10 µM unless noted.

| Compound | growth |
| --- | --- |
| CC(=O)ON=C1C=CC(=C(C#N)c2ccccc2)C=C1 | -30.6% (active) |
| O=C1C=CC(=O)N1C1c2ccccc2-c2ccccc21 | 35.4% (inactive) |
| COC(=O)c1nc(=S)[nH]c(C(=O)OC)c1C(=O)c1ccc2ccccc2c1 | 109% (inactive) |
| O=C(Nc1ccccc1)Oc1c(Cl)c(Cl)c(Cl)c(Cl)c1Cl | 96.9% (inactive) and 104% (inactive) |
| O=C1N[C@H]2[C@H](CS[C@H]2CCCCC(=O)N(CCP(c2ccccc2)c2ccccc2)CCP(c2ccccc2)c2ccccc2)N1 | 0.222% (active) |
| CCCCCCCCCCCCCCNCc1ccccc1 | 91.4% (inactive) |
| CC(C)(C)CC(C)(C)c1ccc(OCCSC(=N)N)cc1 | 46.7% (inactive) |
| Cc1ccnc(NC(c2ccccc2)c2ccc3cccnc3c2O)c1 (centres undefined) | 19.5% (inactive) |
| CNC(=O)N/N=C/c1ccc([N+](=O)[O-])o1 | 103% (inactive) |
| O=Nc1ccccc1N=O | 118% (inactive) |
| O=C(/C=C\c1ccccc1)N1c2ccccc2CC1c1c[nH]c2ccccc12 (centres undefined) | 75% (inactive) |
| CN=C(N)N/N=C(\C)c1ccc2c(c1)Cc1cc(/C(C)=N/NC(N)=NC)ccc1-2 | -59.6% (active) |
| COC(=O)Nc1nc2ccc(C(=O)c3ccccc3)cc2[nH]1 | -50.1% (active) and -60.4% (active) and -59.4% (active) |
| O=C(Nc1cccc(Br)c1)Oc1ccc(Cl)c2cccnc12 | -48.7% [100 µM] (active) |
| O=C(CC1(O)C(=O)Nc2c(Cl)ccc(Cl)c21)c1ccc(Cl)cc1Cl (centres undefined) | 106% (inactive) |
| C[N+](C)=c1ccc2nc3c(cc(NCCCNc4cc5oc6cc(=[N+](C)C)ccc-6nc5c5ccccc45)c4ccccc43)oc-2c1 | -54.5% (active) |
| COc1cc(NS(C)(=O)=O)ccc1Nc1c2ccccc2nc2ccccc12 | 58.7% [2.5 µM] (inactive) |
| NC(=O)/C=C/C(=O)c1c(Cl)cccc1Cl | -81.3% (active) |
| C[n+]1c(/C=C/c2ccc([N+](=O)[O-])cc2)ccc2ccccc21 | 99.5% (inactive) |
| NC(N)=N/N=C/c1ccc([N+](=O)[O-])o1 | 83.1% (inactive) |
| S=C(NCCNC(=S)[S][Sn]([c]1ccccc1)([c]1ccccc1)[c]1ccccc1)[S][Sn]([c]1ccccc1)([c]1ccccc1)[c]1ccccc1 | -98.5% (active) |
| CCC(CCCN(CC)CCc1ccccc1)OC(=O)c1cc(OC)c(OC)c(OC)c1 (centres undefined) | 92.2% (inactive) |
| COc1ccccc1OC(=O)Oc1ccccc1OC | 119% (inactive) and 96.3% (inactive) |
| CCN(CC)CCOc1ccc(-c2nc3cc(Cl)ccc3s2)cc1 | -4.49% (active) |
| O=[N+]([O-])c1ccc(N=Nc2ccc(O)cc2O)cc1 | 54.8% (inactive) |
| Cc1cc(N)c2ccccc2[n+]1CCCCCCCCCC[n+]1c(C)cc(N)c2ccccc21 | -16.7% (active) and 15% (inactive) |
| CN(C)C(=O)SC1=C(c2c(Cl)cccc2Cl)C(=O)c2ccccc21 | -81.5% (active) |

Same assay, conditions: 100 µM

| Compound | growth |
| --- | --- |
| O=C(Nc1cccc(Br)c1)Oc1cccc2cccnc12 | -74.7% (active) |
| O=C(O)c1c(Cl)c(Cl)c(Cl)c(Cl)c1-c1c2cc(I)c(=O)c(I)c-2oc2c(I)c(O)c(I)cc12 | -26.1% (active) |
| CN(C)C(=O)c1ccc(SC(=S)NCc2ccccc2)cc1 | 46.9% (inactive) |
| COc1ccc(-c2cscc2N)cc1 | 40.9% (inactive) |
| O=C(Nc1c(Cl)cccc1Cl)Oc1cccc2cccnc12 | 4.16% (active) |

These molecules were tested on HS 578T breast in the same assay as above. Settings: 10 µM.

| Compound | growth |
| --- | --- |
| O=C(Nc1cccc(Br)c1)Oc1cccc2cccnc12 | 110% (inactive) |
| O=C(O)c1c(Cl)c(Cl)c(Cl)c(Cl)c1-c1c2cc(I)c(=O)c(I)c-2oc2c(I)c(O)c(I)cc12 | 107% (inactive) and 93.5% (inactive) |
| CN(C)C(=O)c1ccc(SC(=S)NCc2ccccc2)cc1 | 116% (inactive) |
| COc1ccc(-c2cscc2N)cc1 | 106% (inactive) |
| O=C(Nc1c(Cl)cccc1Cl)Oc1cccc2cccnc12 | 90.6% (inactive) |

Same assay, conditions: 10 µM unless noted

| Compound | growth |
| --- | --- |
| CC(=O)ON=C1C=CC(=C(C#N)c2ccccc2)C=C1 | 15.5% (inactive) |
| O=C1C=CC(=O)N1C1c2ccccc2-c2ccccc21 | 102% (inactive) |
| COC(=O)c1nc(=S)[nH]c(C(=O)OC)c1C(=O)c1ccc2ccccc2c1 | 103% (inactive) |
| O=C(Nc1ccccc1)Oc1c(Cl)c(Cl)c(Cl)c(Cl)c1Cl | 91.6% (inactive) |
| O=C1N[C@H]2[C@H](CS[C@H]2CCCCC(=O)N(CCP(c2ccccc2)c2ccccc2)CCP(c2ccccc2)c2ccccc2)N1 | 84.4% (inactive) |
| CCCCCCCCCCCCCCNCc1ccccc1 | 95% (inactive) |
| CC(C)(C)CC(C)(C)c1ccc(OCCSC(=N)N)cc1 | 91.4% (inactive) |
| Cc1ccnc(NC(c2ccccc2)c2ccc3cccnc3c2O)c1 (centres undefined) | 66.9% (inactive) |
| CNC(=O)N/N=C/c1ccc([N+](=O)[O-])o1 | 98.1% (inactive) |
| O=Nc1ccccc1N=O | 84.2% (inactive) |
| O=C(/C=C\c1ccccc1)N1c2ccccc2CC1c1c[nH]c2ccccc12 (centres undefined) | 75.3% (inactive) |
| CN=C(N)N/N=C(\C)c1ccc2c(c1)Cc1cc(/C(C)=N/NC(N)=NC)ccc1-2 | -8.27% (active) |
| COC(=O)Nc1nc2ccc(C(=O)c3ccccc3)cc2[nH]1 | 35.5% (inactive) and 15.8% (inactive) and 21.6% (inactive) |
| O=C(Nc1cccc(Br)c1)Oc1ccc(Cl)c2cccnc12 | 50.9% [100 µM] (inactive) |
| O=C(CC1(O)C(=O)Nc2c(Cl)ccc(Cl)c21)c1ccc(Cl)cc1Cl (centres undefined) | 94% (inactive) |
| C[N+](C)=c1ccc2nc3c(cc(NCCCNc4cc5oc6cc(=[N+](C)C)ccc-6nc5c5ccccc45)c4ccccc43)oc-2c1 | 87.4% (inactive) |
| COc1cc(NS(C)(=O)=O)ccc1Nc1c2ccccc2nc2ccccc12 | -6.75% [2.5 µM] (active) |
| NC(=O)/C=C/C(=O)c1c(Cl)cccc1Cl | -7.11% (active) |
| C[n+]1c(/C=C/c2ccc([N+](=O)[O-])cc2)ccc2ccccc21 | 99.7% (inactive) |
| NC(N)=N/N=C/c1ccc([N+](=O)[O-])o1 | 105% (inactive) |
| S=C(NCCNC(=S)[S][Sn]([c]1ccccc1)([c]1ccccc1)[c]1ccccc1)[S][Sn]([c]1ccccc1)([c]1ccccc1)[c]1ccccc1 | -14.5% (active) |
| CCC(CCCN(CC)CCc1ccccc1)OC(=O)c1cc(OC)c(OC)c(OC)c1 (centres undefined) | 81.3% (inactive) |
| COc1ccccc1OC(=O)Oc1ccccc1OC | 92.4% (inactive) and 102% (inactive) |
| CCN(CC)CCOc1ccc(-c2nc3cc(Cl)ccc3s2)cc1 | -29.2% (active) |
| O=[N+]([O-])c1ccc(N=Nc2ccc(O)cc2O)cc1 | 51.8% (inactive) |
| Cc1cc(N)c2ccccc2[n+]1CCCCCCCCCC[n+]1c(C)cc(N)c2ccccc21 | 34.7% (inactive) |
| CN(C)C(=O)SC1=C(c2c(Cl)cccc2Cl)C(=O)c2ccccc21 | 21.4% (inactive) |
